# Measured values from PubChem BioAssay.
# Several values for one entry are separate records, joined by “and”; a condition that tells them apart may be missing. Identical values can stand only once. Activity calls are given as the source filed them. Rule as the data show it, unless noted: active = nuclear beta-catenin stimulation mostly above about 4.2% (no sharp cut-off); inactive = mostly below about 10%.
# Tests used:
# [1] = stimulators of nuclear beta-catenin in C2C12, primary screen, imaging, WNT3A-conditioned medium, mouse C2C12, NPC library (AID 1117326); details: stronger effect = higher value
# [2] = growth inhibition of GSK3B-pretreated HCT116 cells – cell-based, CellTiter-Glo, 0.2 to 20 µM (AID 1117336;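 active = compounds lowering colon cancer cell viability after pretreatment blocking the GSK3B kinase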); details: HCT116 viability after GSK3B inhibitor, at 20 µM, stronger effect = higher value
# [3] = inhibition of endothelial tube formation, primary screen, imaging, VEGF stimulated, CD31 staining, tube area, NPC library (AID 1117340;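 active = compound that reduces growth-factor-driven endothelial tube area in a mixed cell culture, no cutoff stated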); details: VEGF-stimulated ADSC/ECFC co-culture, at 10 µM, stronger effect = higher value
# [4] = HCT116 colon cancer cell growth inhibition, primary screen, CellTiter-Glo luminescence, NPC library (AID 1117342;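 active = compounds that lower survival of HCT116 colon cancer cells in the luminescence readout, no numeric limit stated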); details: at 20 µM (top of the series)
# [5] = CellTiter-Glo luminescent readout of SW480 viability loss, NPC library primary (AID 1117343;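 active = compounds that lower viability of the colon cancer cells in the luminescence readout, with no numeric limit stated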); details: CellTiter-Glo luminescence; at 20 µM (top of the series) unless noted
# [6] = decreased DLD-1 cellular survival, CellTiter-Glo luminescent readout, NPC compound collection, primary HTS (AID 1117346;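 active = compounds that lower survival of DLD-1 colon cancer cells in the luminescence readout, no cutoff given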); details: DLD-1 viability, CellTiter-Glo luminescence; at 20 µM (top of the series)
# [7] = stimulators of insulin release from INS-1E, primary screen, cell-based, 5 mM glucose, NPC library (AID 1117329;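 active = compound raises insulin release from rat beta cells at 5 mM glucose, no numeric limit stated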); details: rat INS-1E insulin secretion, at 10 µM, stronger effect = higher value
# [8] = glucagon-like peptide 1 release enhancers, primary assay, NCI-H716 cell line, NPC library (AID 1117341;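 active = compound raises GLP1 secretion from the human gut endocrine cells, with no numeric limit stated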); details: NCI-H716 cells, at 10 µM, stronger effect = higher value
# [9] = differential killing of epithelial or mesenchymal cells, primary screen, imaging, PC-3E GFP, TEM4-18 mCherry, co-culture (AID 1345086;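 active = compounds killing one labelled cell type while sparing the other, by normalised counts and ratio limits, not self-fluorescent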;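 as to all read-outs here: cells exposed to compound for 72 h before imaging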;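 as to red/green cell ratio (normalised): normalised mesenchymal count divided by normalised epithelial count so high means epithelial killing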); details: imaging cell counts, at 1 µM; for red/green cell ratio (normalised): actives lie on both sides, counts scaled to control wells, 1 = unselective
# [10] = sensitizers of A549 cells to miR-34 induction, primary screen, imaging, A549 dox-inducible miR-34, nuclei and caspase counts (AID 1347080;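 active = compounds whose cell count with miR-34 switched on is under 0.7 times the count with it off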); details: A549 miR-34 inducible, Hoechst nuclei count, 48 h
# [11] = molecular target: NAD(+) hydrolase SARM1 (Homo sapiens) (UniProt Q6SZW1); assay: SARM1 TIR NADase inhibitors, cell lysate, NAD-Glo luminescence (AID 1508614;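 active = compound whose remaining NAD level is above about 45 nM, limit read from the data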;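 also: higher remaining NAD means stronger inhibition of SARM1 NADase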); details: SAM-TIR HEK293T lysate NADase, at 1 µM, stronger effect = higher value
# Chain of NAD(+) hydrolase SARM1 (Homo sapiens) (Q6SZW1 whole entry, looked up): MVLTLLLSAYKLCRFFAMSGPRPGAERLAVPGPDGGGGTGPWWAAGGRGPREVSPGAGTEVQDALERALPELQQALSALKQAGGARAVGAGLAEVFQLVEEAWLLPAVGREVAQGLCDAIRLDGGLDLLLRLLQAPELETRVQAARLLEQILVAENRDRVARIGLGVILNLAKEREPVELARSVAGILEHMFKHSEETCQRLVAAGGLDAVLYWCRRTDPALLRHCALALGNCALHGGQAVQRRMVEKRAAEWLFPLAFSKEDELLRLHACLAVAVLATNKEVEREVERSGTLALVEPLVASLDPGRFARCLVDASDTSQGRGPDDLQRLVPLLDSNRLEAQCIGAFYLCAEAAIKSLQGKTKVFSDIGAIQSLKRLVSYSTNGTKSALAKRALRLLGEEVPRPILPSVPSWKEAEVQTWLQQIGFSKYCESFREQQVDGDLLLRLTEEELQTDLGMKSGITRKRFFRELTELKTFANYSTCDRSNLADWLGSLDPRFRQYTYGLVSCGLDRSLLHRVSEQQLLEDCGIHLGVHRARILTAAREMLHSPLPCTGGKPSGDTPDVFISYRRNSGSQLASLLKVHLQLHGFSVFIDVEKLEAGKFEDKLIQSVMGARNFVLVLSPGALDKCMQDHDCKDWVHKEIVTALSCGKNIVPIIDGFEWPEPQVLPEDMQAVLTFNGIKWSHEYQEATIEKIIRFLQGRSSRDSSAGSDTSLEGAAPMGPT
# [12] = viability rescue of complex I mutant cybrids, primary screen, cell-based, galactose medium, ATP luminescence (AID 1645843;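 active = z-score of at least 1.8 in each of two replicates, scored against plate mean and spread of sample wells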;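 also: positive z means more ATP and so rescue of galactose-driven cybrid death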); details: complex I mutant cybrid cells, 72 h, stronger effect = higher value
# [13] = hESC survival regulators, cell-based (AID 493140; call rule not given here;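 also: cells exposed to compounds for four days before counting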); details: human embryonic stem cell survival screen; stronger effect = higher value
# [14] = liver-stage malaria parasite growth inhibition, primary screen, cell-based, HepG2, luciferase luminescence, HepG2 viability (AID 624349; in the data active = parasite load remaining mostly below about 12%, no sharp cut-off; inactive = mostly above about 10%;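 also: 100% = mean of DMSO negative control wells on the same plate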); details: P. berghei liver stage in HepG2, luciferase luminescence, concentration not given here; parasite load remaining: stronger effect = lower value; viability: measured here: HepG2 viability without parasites
# [15] = survival rescue of mitochondrial mutant cells in low glucose, primary screen, MELAS cybrids, Rieske KO mouse fibroblasts, CellTiter-Glo (AID 1508586;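 active = mean z-score across replicates of 1.96 or higher in either the MELAS or the Rieske mutant cell line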;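 also: z relative to plate mean and SD of compound and empty wells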)
# [16] = polyglutamine-triggered caspase-3 activation inhibitors, cell-based (AID 1583); details: polyglutamine-induced caspase-3 activation, cell assay; stronger effect = higher value;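 tested at 10 µM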
# [17] = molecular target: Mitogen-activated protein kinase 7 (Homo sapiens) (UniProt Q13164); assay: ERK5 transactivation activators in reporter cells, primary screen, cell-based, HTS (AID 1508626;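 active = luciferase signal above three times the same-plate solvent-only control wells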;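 also: luciferase driven by Gal4-ERK5 fusion binding five Gal4 sites before minimal TATA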); details: HeLa Gal4-ERK5 transactivation, 18 h, at 5 µM, stronger effect = higher value
# Chain of Mitogen-activated protein kinase 7 (Homo sapiens) (Q13164 whole entry, looked up, the tested form may be a part): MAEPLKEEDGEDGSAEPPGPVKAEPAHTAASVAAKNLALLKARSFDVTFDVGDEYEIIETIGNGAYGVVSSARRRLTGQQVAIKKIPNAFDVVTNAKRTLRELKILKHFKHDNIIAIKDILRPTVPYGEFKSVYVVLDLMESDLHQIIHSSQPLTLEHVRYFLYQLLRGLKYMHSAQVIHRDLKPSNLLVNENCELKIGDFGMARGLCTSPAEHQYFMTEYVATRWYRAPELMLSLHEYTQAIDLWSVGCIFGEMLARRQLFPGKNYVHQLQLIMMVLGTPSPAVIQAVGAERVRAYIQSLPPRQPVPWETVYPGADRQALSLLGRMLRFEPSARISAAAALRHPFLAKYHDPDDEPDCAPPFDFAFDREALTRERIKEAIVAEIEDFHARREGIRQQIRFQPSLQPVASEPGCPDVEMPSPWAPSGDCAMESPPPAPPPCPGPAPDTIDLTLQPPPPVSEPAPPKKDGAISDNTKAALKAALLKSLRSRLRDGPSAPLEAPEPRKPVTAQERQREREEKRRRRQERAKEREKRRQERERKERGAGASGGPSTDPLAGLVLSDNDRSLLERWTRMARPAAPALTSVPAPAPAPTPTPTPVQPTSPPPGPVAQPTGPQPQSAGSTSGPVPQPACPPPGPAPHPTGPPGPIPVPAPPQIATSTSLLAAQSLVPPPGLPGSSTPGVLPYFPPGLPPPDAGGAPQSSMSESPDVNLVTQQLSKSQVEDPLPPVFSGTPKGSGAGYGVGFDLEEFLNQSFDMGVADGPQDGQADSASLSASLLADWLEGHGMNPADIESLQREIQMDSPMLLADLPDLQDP
# [18] = measured here: epithelial PC-3E GFP cell survival
# [19] = measured here: mesenchymal TEM4-18 mCherry cell survival
# [20] = stronger effect = lower value, cell number ratio, induced over uninduced
# [21] = measured here: relative caspase fold change +Dox/-Dox
# [22] = measured here: total cells with miR-34 induction, stronger effect = lower value
# [23] = measured here: total cells without miR-34 induction
structure (smiles),measurement,setting,value
CC(COc1ccccc1)NN (configuration not stated),nuclear beta-catenin stimulation,[1]; at 10 µM,1.8% (inactive)
same,nuclear beta-catenin stimulation,"[1]; stimulation, at 2 µM",5.4%
same,viability decrease,[2],26.7% (inactive)
same,tube area decrease,[3],1.6% (inactive)
same,inhibition of viability,[4],8% (inactive)
same,viability decrease (inhibition),[5],19.2% (inactive)
same,viability decrease (inhibition),[6],7.4% (inactive)
CCCCC(CC)COC(=O)CC(C(=O)OCC(CC)CCCC)S(=O)(=O)O (configuration not stated),nuclear beta-catenin stimulation,[1]; at 10 µM,2.7% (inactive)
same,nuclear beta-catenin stimulation,"[1]; stimulation, at 2 µM",-0.9%
same,insulin secretion stimulation,[7],-1.3% (inactive)
same,GLP1 secretion stimulation,[8],84.6% (active)
same,red/green cell ratio (normalised),[9],0.91 (inactive)
same,normalised cell number,[9]; [18],0.99
same,normalised cell number,[9]; [19],0.9
same,fold change,[10]; [20],0.854 (inactive)
same,fold change,[10]; [21],1.07
same,cell count,[10]; [22],8120
same,cell count,[10]; [23],9510
same,remaining NAD,[11],10 nM (inactive)
CSc1ccc(/C=C2/C(C)=C(CC(=O)O)c3cc(F)ccc32)cc1,nuclear beta-catenin stimulation,[1]; at 10 µM,-1.4% (inactive)
same,nuclear beta-catenin stimulation,"[1]; stimulation, at 2 µM",-0.1%
same,insulin secretion stimulation,[7],1.85% (inactive)
same,GLP1 secretion stimulation,[8],9.9% (inactive)
CN1CCN(C2Cc3ccccc3Sc3ccc(Cl)cc32)CC1 (configuration not stated),nuclear beta-catenin stimulation,[1]; at 10 µM,5.2% (inactive)
same,nuclear beta-catenin stimulation,"[1]; stimulation, at 2 µM",-1.6%
same,insulin secretion stimulation,[7],6.6% (inactive)
same,GLP1 secretion stimulation,[8],13.2% (inactive)
same,fold change,[10]; [20],1.08 (inactive)
same,fold change,[10]; [21],0.783
same,cell count,[10]; [22],5640
same,cell count,[10]; [23],5230
same,z-score,[12],-1.27 (inactive)
CC(=O)N(CC(O)CN(C(C)=O)c1c(I)c(C(=O)NCC(O)CO)c(I)c(C(=O)NCC(O)CO)c1I)c1c(I)c(C(=O)NCC(O)CO)c(I)c(C(=O)NCC(O)CO)c1I (configuration not stated),survival,[13],2.67 (inactive)
same,parasite load remaining,[14],80.7% (inactive)
same,viability,[14],90.6%
same,nuclear beta-catenin stimulation,[1]; at 10 µM,0.8% (inactive)
same,nuclear beta-catenin stimulation,"[1]; stimulation, at 2 µM",1.9%
same,insulin secretion stimulation,[7],0.95% (inactive)
same,GLP1 secretion stimulation,[8],2% (inactive)
same,red/green cell ratio (normalised),[9],1.05 (inactive)
same,normalised cell number,[9]; [18],1
same,normalised cell number,[9]; [19],1.05
same,fold change,[10]; [20],0.892 (inactive)
same,fold change,[10]; [21],0.943
same,cell count,[10]; [22],8820
same,cell count,[10]; [23],9890
same,z-score,"[15]; MELAS cybrid survival, CellTiter-Glo 48 h, stronger effect = higher value",0.435 (inactive)
same,z-score,"[15]; Rieske KO mouse fibroblast survival, CellTiter-Glo 72 h",-0.343
same,remaining NAD,[11],10 nM (inactive)
CCOC(=O)c1ccccc1O,nuclear beta-catenin stimulation,[1]; at 10 µM,1.4% (inactive)
same,nuclear beta-catenin stimulation,"[1]; stimulation, at 2 µM",8.4%
same,viability decrease,[2],4.2% (inactive)
same,tube area decrease,[3],-12.2% (inactive)
same,inhibition of viability,[4],3.3% (inactive)
same,viability decrease (inhibition),[5],-4.5% (inactive)
same,viability decrease (inhibition),[6],-2.7% (inactive)
O=C(O)CCC(=O)OC[C@@H](NC(=O)C(Cl)Cl)[C@H](O)c1ccc([N+](=O)[O-])cc1,inhibition,[16],29.9%
same,parasite load remaining,[14],75.9% (inactive) and 67.1% (inactive)
same,viability,[14],75.5% and 91.9%
same,nuclear beta-catenin stimulation,[1]; at 10 µM,2.4% (inactive)
same,nuclear beta-catenin stimulation,"[1]; stimulation, at 2 µM",0.4%
same,insulin secretion stimulation,[7],0% (inactive)
same,GLP1 secretion stimulation,[8],4.4% (inactive)
same,fold change,[10]; [20],0.886 (inactive)
same,fold change,[10]; [21],1.1
same,cell count,[10]; [22],11000
same,cell count,[10]; [23],12500
same,remaining NAD,[11],10 nM (inactive)
same,luciferase signal,[17],44 AU (inactive)
Cc1c(O)cc2c(c1C)O[C@](C)(CCC[C@H](C)CCC[C@H](C)CCCC(C)C)CC2,nuclear beta-catenin stimulation,[1]; at 10 µM,0.3% (inactive)
same,nuclear beta-catenin stimulation,"[1]; stimulation, at 2 µM",-0.6%
same,insulin secretion stimulation,[7],0.7% (inactive)
same,GLP1 secretion stimulation,[8],9.2% (inactive)
COc1ccc2c(c1)c1c3n2CCN(C)C3=NCC1,nuclear beta-catenin stimulation,[1]; at 10 µM,1.3% (inactive)
same,nuclear beta-catenin stimulation,"[1]; stimulation, at 2 µM",0.5%
same,insulin secretion stimulation,[7],1.05% (inactive)
same,GLP1 secretion stimulation,[8],6.4% (inactive)
